Data on 7 compounds can be found in PubChem BioAssay (NCI).

Among the test systems are EKVX NSCLC; TK-10 renal; ACHN renal; CAKI-1 renal; CCRF-CEM leukemia; MOLT-4 leukemia; SR leukemia; RPMI-8226 leukemia; OVCAR-8 ovarian; OVCAR-5 ovarian; OVCAR-4 ovarian; SK-OV-3 ovarian; IGROV1 ovarian; OVCAR-3 ovarian; HS 578T breast; NCI/ADR-RES ovarian; T-47D breast; UO-31 renal; A498 renal.
Common to all, as to test: NCI-60 one-dose screen, 48 h (100 = growth as untreated, 0 = no growth, -100 = all killed)
Settings in all cases: 10 µM unless noted

About 83,000 compounds went through this panel and 20% of them were active in at least one assay; those are over-represented in the sample as a whole.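 Testing used 96-well plates and a 48-hour single-concentration exposure. Example: -40 means 40% of the starting cells died.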 Unmarked numbers belong to inactive results. Activity calls are given as the source filed them. Rule for the calls: active = growth percent below 10; inactive = the rest.

Turning to `COc1ccc(-n2c(SCC(=O)Nc3ccc(-c4nc5ccccc5[nH]4)cc3)nc3ccccc3c2=O)cc1`, the growth with EKVX NSCLC was 53.1%; in the assay with TK-10 renal, 107%; in the assay with ACHN renal, 54%; in the assay on CAKI-1 renal, 36.8%; with CCRF-CEM leukemia, 25.7%; in the assay on MOLT-4 leukemia it was 25.7%. Moreover, the growth with SR leukemia is -4.97% (active); with RPMI-8226 leukemia it was -21.2% (active); in the assay with OVCAR-8 ovarian, 20.9%; with OVCAR-5 ovarian, 68.5%; with OVCAR-4 ovarian, -33.7% (active); in the assay on SK-OV-3 ovarian, 136%. Further, the growth with IGROV1 ovarian was 17.5%; in the assay on OVCAR-3 ovarian, -34.8% (active); with HS 578T breast, 28.7%; with NCI/ADR-RES ovarian it was 32.5%; with T-47D breast it was -51.8% (active).

Take `C#Cc1nc(C2=C(C)C(=N\O)/C(=N/O)C2)cs1`: the growth in the assay on EKVX NSCLC was 95.7%; in the assay with UO-31 renal, -92.4% (active); with TK-10 renal it was 196%; in the assay on ACHN renal, 78.7%; in the assay with CAKI-1 renal, 93.7%; with CCRF-CEM leukemia it was 87.1%. Besides, the growth in the assay with MOLT-4 leukemia is 88%; with SR leukemia, 54.4%; in the assay with RPMI-8226 leukemia it was 72.2%; with OVCAR-8 ovarian, 92.3%; in the assay with OVCAR-5 ovarian, 109%; with OVCAR-4 ovarian, 99%. For the same compound, the growth was 105% in the assay with SK-OV-3 ovarian; -14.1% (active) in the assay on IGROV1 ovarian; 118% in the assay on OVCAR-3 ovarian; 86.7% in the assay on HS 578T breast; 38.5% with NCI/ADR-RES ovarian; 82.6% in the assay on T-47D breast.

As for `COc1ccc(-c2nc3ccc(-c4nnc(SCC(=O)Nc5ccc(C(C)=O)cc5)o4)cc3[nH]2)cc1`, the growth was 99.2% with EKVX NSCLC; 94.1% with UO-31 renal; 102% in the assay with ACHN renal; 101% with CAKI-1 renal; 110% in the assay with A498 renal; 100% in the assay on CCRF-CEM leukemia. In addition, the growth was 87.8% in the assay with MOLT-4 leukemia; 89.5% in the assay on SR leukemia; 97.1% in the assay on RPMI-8226 leukemia; 108% with OVCAR-8 ovarian; 107% in the assay with OVCAR-5 ovarian; 109% in the assay on OVCAR-4 ovarian. Besides, the growth was 118% in the assay with SK-OV-3 ovarian; 107% in the assay on IGROV1 ovarian; 138% with OVCAR-3 ovarian; 96.8% with HS 578T breast; 118% in the assay on NCI/ADR-RES ovarian; 105% in the assay with T-47D breast.

For the compound `NS(=O)(=O)c1cccc(Nc2nc(SCC(=O)c3ccc(Br)cc3)nc3ccccc23)c1`, the growth in the assay on EKVX NSCLC was 64.8%; in the assay on UO-31 renal, 59.6%; in the assay on TK-10 renal it was 124%; in the assay with ACHN renal it was 28%; in the assay on CAKI-1 renal, -11.3% (active); with CCRF-CEM leukemia it was 68.6%. For the same compound, the growth with MOLT-4 leukemia is 44%; in the assay on SR leukemia, 37.1%; in the assay on RPMI-8226 leukemia, 46.1%; with OVCAR-8 ovarian, 39.5%; with OVCAR-5 ovarian it was 115%; in the assay on OVCAR-4 ovarian it was 43.6%. The growth in the assay on SK-OV-3 ovarian was 90.1%; with IGROV1 ovarian, 85.4%; with OVCAR-3 ovarian it was 44%; in the assay on HS 578T breast, 59.6%; in the assay on NCI/ADR-RES ovarian, 82.8%; in the assay on T-47D breast, 31.9%.

`Cc1c(NC(=O)CSc2nc3sc4c(c3c(=O)n2-c2ccc(Cl)cc2)CCCC4)c(=O)n(-c2ccccc2)n1C`: the growth is 97.3% with EKVX NSCLC; 72.8% in the assay on UO-31 renal; 109% in the assay on TK-10 renal; 90.8% with ACHN renal; 65.1% in the assay with CAKI-1 renal; 62.6% in the assay with A498 renal. In addition, the growth with MOLT-4 leukemia was 71.3%; with SR leukemia, 86.1%; in the assay with RPMI-8226 leukemia, 86.7%; with OVCAR-8 ovarian it was 97.1%; in the assay with OVCAR-5 ovarian, 99.6%; in the assay with OVCAR-4 ovarian, 91.9%. Also, the growth with SK-OV-3 ovarian is 93.8%; in the assay on IGROV1 ovarian, 84.9%; with OVCAR-3 ovarian, 100%; with HS 578T breast, 88.3%; in the assay with NCI/ADR-RES ovarian, 101%; in the assay on T-47D breast, 90.1%.

Consider `CCN1C(=S)N(c2ccccc2)C2NC(=O)N(/N=C/C=C/c3ccccc3OC)C21` (centres undefined), for which the growth in the assay on EKVX NSCLC was 89.7%; with UO-31 renal, 90.4%; in the assay on TK-10 renal, 105%; in the assay on ACHN renal, 80.1%; in the assay on CAKI-1 renal, 72.6%; in the assay on A498 renal, 95%. The growth with CCRF-CEM leukemia is 92.3%; with MOLT-4 leukemia, 101%; in the assay on SR leukemia, 40.9%; with OVCAR-8 ovarian it was 73.1%; with OVCAR-5 ovarian it was 97.7%; in the assay on OVCAR-4 ovarian, 81.1%. For the same compound, the growth in the assay on SK-OV-3 ovarian is 115%; in the assay with IGROV1 ovarian, 92.1%; in the assay on OVCAR-3 ovarian it was 93.9%; in the assay with HS 578T breast, 78.7%; in the assay on NCI/ADR-RES ovarian it was 99.4%; in the assay on T-47D breast, 93.3%.

Consider `O=C1C2=C(C(=O)c3c(O)cccc31)C(c1ccco1)c1sc(=O)[nH]c1S2` (centres undefined), for which the growth in the assay with EKVX NSCLC is 83.4%; in the assay with UO-31 renal, 25.1%; with TK-10 renal it was 146%; with ACHN renal, 39.6%; in the assay with CAKI-1 renal it was 70.4%; with A498 renal it was 17.1%. For the same compound, the growth in the assay with CCRF-CEM leukemia is 13%; in the assay on MOLT-4 leukemia it was 0.849% (active); in the assay on RPMI-8226 leukemia, 18.7%; in the assay with OVCAR-8 ovarian, 2.5% (active); in the assay with OVCAR-5 ovarian it was 11.7%; in the assay with OVCAR-4 ovarian, 24.3%. Moreover, the growth is 115% in the assay with SK-OV-3 ovarian; 28.1% with IGROV1 ovarian; -10.4% (active) with HS 578T breast; 9.22% (active) in the assay on NCI/ADR-RES ovarian; 23.6% in the assay on T-47D breast.
